Measurements reported in PubChem BioAssay AID1159580 (chemical genetic matrix, 2015).
Several values for one entry are separate records, joined by “and”; a condition that tells them apart may be missing. Identical values can stand only once. Screen size: about 5,500 compounds; about 2,000 (36%) were called active. Inconclusive results (about 18%) are left out. Rule as the data show it: active = normalized growth mostly below about 0.91 (no sharp cut-off); inconclusive = no clear call, values can overlap the other calls; inactive = mostly above about 0.92. This is one part of the list.

Experiment: chemical genetic growth profiling, strain panel (AID 1159580);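 also: tested at 20 µM; growth read once vehicle control cultures reached saturation at 30 °C; 1 = growth at the plate median or of vehicle wells; lower values mean less growth of the strain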
Settings: S. cerevisiae deletion strains, growth OD

Measured: normalized growth

COc1cc(NC(C)CCCN)c2ncccc2c1 (configuration not stated)
inactive: locus YAL013W, strain DEP1, stronger effect = lower value 1 | locus YAL021C, strain ccr4, stronger effect = lower value 0.972 | locus YAL026C, strain drs2, stronger effect = lower value 1.02 | locus YAL030W, strain snc1, stronger effect = lower value 0.999 | locus YBL061C, strain skt5, stronger effect = lower value 1 | locus YBR009C, strain hhf1, stronger effect = lower value 1.07 | locus YBR021W, strain FUR4, stronger effect = lower value 0.988 | locus YBR023C, strain chs3, stronger effect = lower value 1.02 | locus YBR171W, strain sec66, stronger effect = lower value 1.01 | locus YBR229C, strain ROT2, stronger effect = lower value 1 | locus YBR231C, strain swc5, stronger effect = lower value 0.984 | locus YBR279W, strain paf1, stronger effect = lower value 1.01 | locus YCL011C, strain gbp2, stronger effect = lower value 1.01 | locus YCL016C, strain dcc1, stronger effect = lower value 1.02 | locus YCL029C, strain bik1, stronger effect = lower value 1.02 | locus YCL061C, strain MRC1, stronger effect = lower value 1 | locus YCL069W, strain vba3, stronger effect = lower value 1.01 | locus YCR088W, strain abp1, stronger effect = lower value 1 | locus YDL005C, strain med2, stronger effect = lower value 1 | locus YDL035C, strain GPR1, stronger effect = lower value 1 | locus YDL040C, strain nat1, stronger effect = lower value 1 | locus YDL074C, strain BRE1, stronger effect = lower value 1.01 | locus YDL101C, strain DUN1, stronger effect = lower value 1.02 | locus YDL134C, strain PPH21, stronger effect = lower value 1.01 | locus YDL185W, strain tfp1, stronger effect = lower value 1.01 | locus YDL192W, strain arf1, stronger effect = lower value 1.01 | locus YDR001C, strain nth1, stronger effect = lower value 1.01 | locus YDR069C, strain doa4, stronger effect = lower value 0.977 | locus YDR101C, strain arx1, stronger effect = lower value 1 | locus YDR137W, strain rgp1, stronger effect = lower value 1.03 | locus YDR150W, strain NUM1, stronger effect = lower value 1.01 | locus YDR159W, strain sac3, stronger effect = lower value 0.993 | locus YDR162C, strain NBP2, stronger effect = lower value 1.01 | locus YDR195W, strain ref2 0.99 | locus YDR297W, strain sur2, stronger effect = lower value 1 | locus YDR318W, strain mcm21, stronger effect = lower value 1 | locus YDR334W, strain swr1, stronger effect = lower value 1.01 | locus YDR335W, strain msn5, stronger effect = lower value 1 | locus YDR388W, stronger effect = lower value 1.02 | locus YDR392W, strain spt3, stronger effect = lower value 0.875 | locus YDR502C, strain sam2, stronger effect = lower value 1 | locus YEL003W, strain gim4, stronger effect = lower value 1.01 | locus YEL037C, strain rad23, stronger effect = lower value 1.02 | locus YEL061C, strain CIN8 (second series), stronger effect = lower value 1 | locus YEL061C, strain CIN8, stronger effect = lower value 1 | locus YER015W, strain faa2, stronger effect = lower value 0.989 | locus YER016W, strain bim1, stronger effect = lower value 0.995 | locus YER110C, stronger effect = lower value 1.01 | locus YER111C, strain swi4, stronger effect = lower value 1.01 | locus YER155C, strain BEM2, stronger effect = lower value 0.999 | locus YER167W, strain BCK2, stronger effect = lower value 1.01 | locus YFR010W, strain ubp6, stronger effect = lower value 1.01 | locus YGL078C, strain dbp3, stronger effect = lower value 1.01 | locus YGL086W, strain mad1, stronger effect = lower value 0.981 | locus YGL167C, strain pmr1, stronger effect = lower value 1.01 | locus YGL173C, strain kem1, stronger effect = lower value 1.02 | locus YGL227W, strain vid30, stronger effect = lower value 0.999 | locus YGL240W, strain doc1, stronger effect = lower value 0.985 | locus YGL248W, strain PDE1, stronger effect = lower value 1.01 | locus YGL253W, strain hxk2, stronger effect = lower value 1.03 | locus YGR078C, strain PAC10, stronger effect = lower value 1.02 | locus YGR135W, strain pre9, stronger effect = lower value 0.991 | locus YGR229C, strain SMI1, stronger effect = lower value 1.01 | locus YGR252W, strain gcn5, stronger effect = lower value 0.961 | locus YHR013C, strain ard1, stronger effect = lower value 1 | locus YHR027C, strain rpn1, stronger effect = lower value 1.03 | locus YHR030C, strain SLT2, stronger effect = lower value 1.01 and 1.05 | locus YHR079C, strain IRE1 (second series), stronger effect = lower value 1.01 | locus YHR079C, strain IRE1, stronger effect = lower value 1.05 | locus YHR094C, strain hxt1, stronger effect = lower value 1.01 | locus YHR129C, strain ARP1, stronger effect = lower value 1 | locus YHR142W, strain chs7, stronger effect = lower value 1.05 | locus YHR200W, strain rpn10, stronger effect = lower value 1 | locus YIL066C, strain RNR3, stronger effect = lower value 1.01 | locus YIL073C, strain SPO22, stronger effect = lower value 1.1 | locus YIL125W, strain kgd1, stronger effect = lower value 1.01 | locus YIR030C, strain dcg1, stronger effect = lower value 1.01 | locus YJL092W, strain hpr5, stronger effect = lower value 0.995 | locus YJL095W, strain BCK1 (second series), stronger effect = lower value 1.02 | locus YJL095W, strain BCK1, stronger effect = lower value 1 and 1.03 | locus YJL115W, strain asf1, stronger effect = lower value 1.01 | locus YJL129C, strain trk1, stronger effect = lower value 1.04 | locus YJL134W, strain LCB3, stronger effect = lower value 1 | locus YJL154C, strain vps35, stronger effect = lower value 1 | locus YJL164C, strain tpk1, stronger effect = lower value 1.04 | locus YJL166W, strain qcr8, stronger effect = lower value 0.964 | locus YJL168C, strain set2, stronger effect = lower value 1.01 | locus YJL187C, strain SWE1 (second series), stronger effect = lower value 1.02 | locus YJL187C, strain SWE1, stronger effect = lower value 0.998 | locus YJR043C, strain POL32, stronger effect = lower value 0.995 | locus YJR066W, strain TOR1, stronger effect = lower value 0.977
active: locus YER155C, strain BEM2 (second series), stronger effect = lower value 0.859
